{"source": "PubChem BioAssay AID602475", "about": "(National Center for Advancing Translational Sciences (NCATS), 2012)", "biological_target": "Luciferin 4-monooxygenase (Photinus pyralis) (UniProt P08659)", "sequence (P08659 whole entry, looked up)": "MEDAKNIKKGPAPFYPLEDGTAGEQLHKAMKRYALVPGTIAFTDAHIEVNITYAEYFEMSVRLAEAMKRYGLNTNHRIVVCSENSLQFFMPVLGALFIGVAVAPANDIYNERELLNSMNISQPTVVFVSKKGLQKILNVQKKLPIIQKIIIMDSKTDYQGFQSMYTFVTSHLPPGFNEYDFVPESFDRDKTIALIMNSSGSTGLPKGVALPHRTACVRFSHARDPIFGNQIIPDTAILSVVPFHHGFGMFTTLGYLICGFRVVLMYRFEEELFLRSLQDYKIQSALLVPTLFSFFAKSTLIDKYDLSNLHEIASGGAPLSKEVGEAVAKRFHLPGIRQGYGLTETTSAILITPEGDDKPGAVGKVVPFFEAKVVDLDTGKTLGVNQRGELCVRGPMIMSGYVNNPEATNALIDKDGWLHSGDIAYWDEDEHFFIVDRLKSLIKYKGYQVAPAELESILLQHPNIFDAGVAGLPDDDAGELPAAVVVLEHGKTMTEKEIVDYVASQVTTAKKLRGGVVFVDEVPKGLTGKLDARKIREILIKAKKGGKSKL", "assay": "FLuc inhibitory activity for the follow-up compounds in a biochemical assay with an in-house formulation of detection reagent", "settings": "purified FLuc, luminescence; series mostly up to 25.6 µM", "procedure,_shortened": "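qHTS 12-point titration (~25uM–0.1nM) against 10 nM firefly luciferase; activity read as luminescence after adding in-house reagent containing 1mM D-luciferin, 450uM ATP, 500uM Coenzyme A and 300mM MgCl.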", "note": "Results filed as inconclusive are left out. Entries that show only a call come without a potency. Activity calls are given as the source filed them. The call rests on the fitted dose curve; in most records, active means well fitted inhibition curve with a large enough effect; inconclusive means small, poorly fitted or top-dose-only effect; inactive means no such curve, though single readings can be large or run the other way.", "data": [{"smiles": "O=C(O)c1ccc(NC(=O)c2ccccc2NC(=O)c2cccc(Br)c2)cc1", "values": [{"measurement": "Potency", "result": "inactive"}]}]}
